This note sets out measurements from PubChem BioAssay AID1347156 (National Center for Advancing Translational Sciences (NCATS), 2019).

Results filed as inconclusive are left out. Activity calls are given as the source filed them. The call rests on the fitted dose curve; in most records, active means well fitted cell-killing curve with a large enough effect; inconclusive means small, poorly fitted or top-dose-only effect; inactive means flat fitted curve, though single readings scatter.
Potency means the concentration at half of the fitted maximal effect.

The nature of this experiment: DAPI mCherry counterscreen qHTS for Zika virus inhibitors. Further: nearly all actives have a fitted effect of over 55% in size. To be noted: Vero cells, DAPI nuclear count cytotoxicity, imaging 48-72 h, infected with Zika reporter virus, MOI 1; series mostly up to 32.6 µM. A digest of the protocol: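 Imaging read-out after fixation and Hoechst nuclear staining: percent infection from mCherry-positive cells (above 3 SD of negative controls) and nuclear counts. Setup: Vero cells pre-plated overnight, compound added, infected with ZIKV-mCherry (MOI 1), 48-72 hrs, 37 degrees C.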
Take `N#CC1C(=O)Nc2scc(-c3ccc(-c4ccccc4O)cc3)c2C1=O` (stereo unspecified): the Potency was 8.91 µM (active).

In the case of `O=c1c(O)c(-c2ccc(O)cc2O)oc2cc(O)cc(O)c12`, the Potency entry is “inactive”.

Regarding `Cc1ccccc1NC(=O)Nc1ccc(CN2C(=O)N([C@@H](CC(C)C)C(=O)N[C@@H](CC(=O)O)c3ccccc3)C(=O)C2(C)C)cc1`, the Potency was 7.08 µM (active).

On to `O=c1cc(-c2ccccc2)oc2cc(O)c(O)c(O)c12`, for which the Potency result was “inactive”.

For the molecule `O=C(Nc1ccc(C(=O)OCc2cc(=O)n3c4c(sc3n2)CCCC4)cc1)c1ccc(F)cc1`, the Potency result was “inactive”.

On to `N#CC(C#N)=C(N)/C(C#N)=C/c1cc(O)c(O)c(O)c1`, for which the Potency result was “inactive”.

Consider `Cc1cc(CN2CCN(c3c(Br)cnc4nc(-c5ccc(N6CCN(C)CC6)cc5)[nH]c34)CC2)no1`, for which the Potency was 10 µM (active).

As for `COc1c2occc2cc2ccc(=O)oc12`, the Potency result was “inactive”.

Consider `O=C(O)c1ccccc1-c1c2cc(I)c(=O)c(I)c-2oc2c(I)c(O)c(I)cc12`, for which the Potency entry is “inactive”.

`O=C(O)COc1ccc(-c2nccc3c2C(=O)N(Cc2cccc(C(F)(F)F)c2)CC(COc2ccc4cnccc4c2)O3)cc1` (stereo unspecified): the Potency result is “inactive”.

On to `NC(=O)c1ccc2nc(-c3ccc(Oc4ccc(Cl)cc4)cc3)[nH]c2c1`, for which the Potency is 31.6 µM (active).

In the case of `CCCCc1nn2c(=O)cc(COC(=O)c3ccc(NC(=O)c4ccccc4Cl)cc3)nc2s1`, the Potency was 22.4 µM (active).

`Cc1ccc(-n2[nH]c(C)c(N=Nc3cccc(-c4cccc(C(=O)O)c4)c3O)c2=O)cc1C`: the Potency was 14.1 µM (active).

With `Cc1nn2c(=O)cc(COC(=O)c3ccc(NC(=O)c4ccc(C(C)(C)C)cc4)cc3)nc2s1`, the Potency was 28.2 µM (active).

`O=C(O)Cc1cccc(OCCCN(Cc2cccc(C(F)(F)F)c2Cl)CC(c2ccccc2)c2ccccc2)c1`: the Potency was 15.8 µM (active).

Regarding `CCc1oc2ccccc2c1C(=O)c1cc(Br)c(O)c(Br)c1`, the Potency was 11.2 µM (active).

As to `O=S(=O)(Nc1ccc(Cl)cc1)c1ccc(NS(=O)(=O)c2ccc3c(c2)OCCO3)cc1`, the Potency was 31.6 µM (active).

For the molecule `CC(C)c1ccc2c(c1)c(SC(C)(C)C)c(CC(C)(C)C(=O)O)n2Cc1ccc(Cl)cc1`, the Potency was 11.2 µM (active).

As for `Cc1oc2c(cc(NS(=O)(=O)c3ccc(Cl)cc3)c3ccccc32)c1C(=O)OCc1ccccc1`, the Potency entry is “inactive”.

Take `O=C1c2c(O)ccc([N+](=O)[O-])c2C(=O)c2c([N+](=O)[O-])ccc(O)c21`: the Potency is 39.8 µM (active).

Regarding `CCS(=O)(=O)c1cccc(C(=O)Nc2ccc(-c3nc4ccccc4s3)c(O)c2)c1`, the Potency is 14.1 µM (active).

Turning to `O=C(OCc1cc(=O)n2nc(C3CC3)sc2n1)c1ccc(NC(=O)c2ccccc2Cl)cc1`, the Potency entry is “inactive”.

On to `COc1cc(Nc2nc3ccccc3nc2NS(=O)(=O)c2ccc(NC(=O)c3ccc(C)c(OC)c3)cc2)cc(OC)c1`, for which the Potency is 4.47 µM (active).

Regarding `COc1ccc(/C=C(\C#N)c2nc(-c3cc4c(ccc5ccccc54)oc3=O)cs2)cc1O`, the Potency was 1 µM (active).

With `Cc1cc(S(=O)(=O)Nc2ccc(C(=O)O)cc2)c(C)c(S(=O)(=O)c2ccc(Cl)cc2)c1`, the Potency result is “inactive”.

As for `O=C(O)c1cccc(-c2ccc(-c3cn(C(=O)N4CCCCC4Cc4ccccc4)nn3)cc2)c1` (stereo unspecified), the Potency is 35.5 µM (active).

On to `O=C(COc1ccccc1C(=O)OCC(=O)Nc1cccc2ccccc12)Nc1ccc(Br)cc1`, for which the Potency result was “inactive”.

`CCOC(=O)c1ccc(Nc2nc3ccccc3nc2NS(=O)(=O)c2ccc(Cl)cc2)cc1`: the Potency was 7.94 µM (active).

As for `O=C(Nc1cccc2c(=O)cc(-c3nn[nH]n3)oc12)c1ccc(OCCCCc2ccccc2)cc1`, the Potency was 35.5 µM (active).

For `CN(CC(=O)N(Cc1ccc(C2CCCCC2)cc1)c1ccc(C(=O)O)cc1)S(=O)(=O)c1c(F)c(F)c(F)c(F)c1F`, the Potency is 5.62 µM (active).

As for `COc1cccc(-n2nc(C(=O)O)cc2-c2ccc(C3CCCCC3)c(Cl)c2)c1`, the Potency is 35.5 µM (active).
